Results filed as inconclusive are left out. Activity calls are given as the source filed them. Calls follow the shape of the dose curve; as a rule, active = well fitted curve in the direction sought with a large enough effect in the repeat runs; inconclusive = weak or mixed curves; inactive = no such curve, though single readings can be large; an effect the other way counts as inactive or inconclusive.
Columns and labels:
[1] = A CellTox Green Cytotoxicity Assay to monitor cytotoxicity in HepG2 cells - 24 hour (AID 1224878); conditions: CellTox Green fluorescence; series mostly up to 76.8 µM; also: nearly all actives have a fitted effect of over 45% in size
Procedure, shortened: (§1)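 Cells and non-lytic dye reagent are dispensed together (600 HepG2 cells/well) and incubated 5 h before DMSO compound transfer. Kinetic fluorescence is then recorded in the same wells during 40 h at 37 C.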

[2] = A CellTox Green Cytotoxicity Assay to monitor cytotoxicity in HepG2 cells - 40 hour (AID 1224879); conditions: CellTox Green fluorescence; series mostly up to 76.8 µM; also: nearly all actives have a fitted effect of over 40% in size
Procedure, shortened: as §1

[3] = qHTS RealTime-Glo MT Cell Viability Assay in HEK293 cells - 0 hour (AID 1224880); conditions: RealTime-Glo luminescence; series mostly up to 76.8 µM; also: top concentration of the series differs between compounds; nearly all actives have a fitted effect of over 45% in size
Procedure, shortened: (§2)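 Real-time viability in HEK293: signal arises when living cells convert a prosubstrate for NanoLuc in the medium, so luminescence tracks viable cell number. Compound (23 nL, DMSO) added 5 h post-seeding; kinetic reads at 0–40 h, 37 C.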

[4] = A CellTox Green Cytotoxicity Assay to monitor cytotoxicity in HEK293 cells - 32 hour (AID 1224881); conditions: CellTox Green fluorescence; series mostly up to 76.8 µM; also: nearly all actives have a fitted effect of over 40% in size; also: potency is read from the fitted curve at half-maximal effect
Procedure, shortened: (§3)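 Cells (HEK293, 600/well) and dye reagent are dispensed together. After 5 h at 37 C, 23 nL compound is pinned in. Plates stay at 37 C for 40 h with fluorescence read at 0h, 8h, 16h, 24h, 32h and 40h.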

[5] = A CellTox Green Cytotoxicity Assay to monitor cytotoxicity in HepG2 cells - 32 hour (AID 1224883); conditions: CellTox Green fluorescence; series mostly up to 76.8 µM; also: nearly all actives have a fitted effect of over 50% in size
Procedure, shortened: as §1

[6] = A CellTox Green Cytotoxicity Assay to monitor cytotoxicity in HEK293 cells - 8 hour (AID 1224884); conditions: CellTox Green fluorescence; series mostly up to 76.8 µM; also: nearly all actives have a fitted effect of over 35% in size
Procedure, shortened: as §3

[7] = qHTS RealTime-Glo MT Cell Viability Assay in HepG2 cells - 16 hour (AID 1224885); conditions: RealTime-Glo luminescence; series mostly up to 76.8 µM; also: nearly all actives have a fitted effect of over 50% in size
Procedure, shortened: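 Real-time, nonlytic viability: 600 HepG2 cells/well mixed with NanoLuc enzyme plus prosubstrate; 5 h settle, compound (DMSO) added by pintool; luminescence monitored over 40 h at 37 C.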

[8] = qHTS RealTime-Glo MT Cell Viability Assay in HEK293 cells - 24 hour (AID 1224886); conditions: RealTime-Glo luminescence; series mostly up to 76.8 µM; also: top concentration of the series differs between compounds; nearly all actives have a fitted effect of over 50% in size
Procedure, shortened: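 Cells + reagent dispensed (600 cells/well, HEK293) → 5 h at 37 C/5% CO2 → 23 nL compound in DMSO pinned → 40 h at 37 C → luminescence read at 0, 8, 16, 24, 32, 40 h.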

[9] = qHTS RealTime-Glo MT Cell Viability Assay in HEK293 cells - 8 hour (AID 1224887); conditions: RealTime-Glo luminescence; series mostly up to 76.8 µM; also: top concentration of the series differs between compounds; nearly all actives have a fitted effect of over 50% in size
Procedure, shortened: as §2

[10] = A CellTox Green Cytotoxicity Assay to monitor cytotoxicity in HepG2 cells - 0 hour (AID 1224882); conditions: CellTox Green fluorescence; series mostly up to 76.8 µM; also: nearly all actives have a fitted effect of over 35% in size
Procedure, shortened: as §1

Measured: Potency

O=C(NCN1CCOCC1)c1cnccn1
not listed: [10]
inactive: all other assays above

O=C(Cn1ccnc1[N+](=O)[O-])NCc1ccccc1
not listed: [10]
inactive: all other assays above

CC(C)OC(=O)CCC(=O)OC(C)C
not listed: [10]
inactive: all other assays above

CC1(C)O[C@H]2CC(=O)OC[C@]23[C@H]2CC[C@@]4(C)[C@H](c5ccoc5)OC(=O)[C@H]5O[C@]54[C@]2(C)C(=O)C[C@@H]13
not listed: [5]
inactive: all other assays above

O=C1NC(c2ccccc2)(c2ccccc2)C(=O)N1COP(=O)(O)O
not listed: [5]
inactive: all other assays above

OC1OCCOC1O (stereo unspecified)
not listed: [10]
inactive: all other assays above

C=Cc1ccc(C(C)(C)C)cc1
not listed: [5]
inactive: all other assays above

O=C1OCCO1
active: [4] 366 nM
not listed: [10]
inactive: all other assays above

C=C(C)[C@@H]1CC=C(C)C(=O)C1
not listed: [5]
inactive: all other assays above

CC(CO)(CO)CO
not listed: [10]
inactive: all other assays above

CCCCCC(C)O (stereo unspecified)
not listed: [5]
inactive: all other assays above

COC(=O)/C=C\C(=O)O
not listed: [10]
inactive: all other assays above

CC(=O)OCC(=O)Nc1cc(C#N)cc(NC(=O)COC(C)=O)c1Cl
not listed: [10]
inactive: all other assays above

CC1=C(O)C(=O)C(C)O1 (stereo unspecified)
not listed: [5]
inactive: all other assays above

CC(=O)O[Si](C)(OC(C)=O)OC(C)=O
not listed: [10]
inactive: all other assays above

NCC1(Cc2noc(=O)[nH]2)CCCCC1
not listed: [10]
inactive: all other assays above

CCN1CCCC1CN (stereo unspecified)
not listed: [5]
inactive: all other assays above

COc1ccc2c(c1)c1c3n2CCN(C)C3=NCC1
not listed: [5]
inactive: all other assays above

c1ccc2cnccc2c1
not listed: [5]
inactive: all other assays above

Cn1nnc2c(C(N)=O)ncn2c1=O
not listed: [5]
inactive: all other assays above

CC(N)CCCC(C)(C)O (stereo unspecified)
not listed: [5]
inactive: all other assays above

C#CCN[C@@H]1CCc2ccccc21
not listed: [10]
inactive: all other assays above

C[Si]1(C)O[Si](C)(C)O[Si](C)(C)O[Si](C)(C)O[Si](C)(C)O1
not listed: [10]
inactive: all other assays above

CC(C)NC(=O)c1ccc(C=O)cc1
not listed: [5]
inactive: all other assays above
